Assay results as given in PubChem BioAssay AID588579 (National Center for Advancing Translational Sciences (NCATS), 2011).
“And” between values parts separate entries of the source, which are not always exact repeats. Equal entries are not always repeated. The campaign covered roughly 400,000 compounds. About 2,200 (0.55%) were called active. A call without a number means that no potency is given here. About 1% were inconclusive and are not listed. This excerpt belongs to a sample that is enriched for actives. Values without a mark were called inactive. The call rests on the fitted dose curve; in most records, active means well fitted inhibition curve with a large enough effect; inconclusive means small, poorly fitted or top-dose-only effect, or another doubt; inactive means no such curve, though single readings can be large or run the other way.

molecular target: DNA polymerase kappa (Homo sapiens) (UniProt Q9UBT6); assay: qHTS for Inhibitors of Polymerase Kappa; conditions: purified Pol kappa, fluorescent DNA synthesis assay, 10 min; series mostly up to 107 µM
Sequence (Q9UBT6 whole entry, looked up): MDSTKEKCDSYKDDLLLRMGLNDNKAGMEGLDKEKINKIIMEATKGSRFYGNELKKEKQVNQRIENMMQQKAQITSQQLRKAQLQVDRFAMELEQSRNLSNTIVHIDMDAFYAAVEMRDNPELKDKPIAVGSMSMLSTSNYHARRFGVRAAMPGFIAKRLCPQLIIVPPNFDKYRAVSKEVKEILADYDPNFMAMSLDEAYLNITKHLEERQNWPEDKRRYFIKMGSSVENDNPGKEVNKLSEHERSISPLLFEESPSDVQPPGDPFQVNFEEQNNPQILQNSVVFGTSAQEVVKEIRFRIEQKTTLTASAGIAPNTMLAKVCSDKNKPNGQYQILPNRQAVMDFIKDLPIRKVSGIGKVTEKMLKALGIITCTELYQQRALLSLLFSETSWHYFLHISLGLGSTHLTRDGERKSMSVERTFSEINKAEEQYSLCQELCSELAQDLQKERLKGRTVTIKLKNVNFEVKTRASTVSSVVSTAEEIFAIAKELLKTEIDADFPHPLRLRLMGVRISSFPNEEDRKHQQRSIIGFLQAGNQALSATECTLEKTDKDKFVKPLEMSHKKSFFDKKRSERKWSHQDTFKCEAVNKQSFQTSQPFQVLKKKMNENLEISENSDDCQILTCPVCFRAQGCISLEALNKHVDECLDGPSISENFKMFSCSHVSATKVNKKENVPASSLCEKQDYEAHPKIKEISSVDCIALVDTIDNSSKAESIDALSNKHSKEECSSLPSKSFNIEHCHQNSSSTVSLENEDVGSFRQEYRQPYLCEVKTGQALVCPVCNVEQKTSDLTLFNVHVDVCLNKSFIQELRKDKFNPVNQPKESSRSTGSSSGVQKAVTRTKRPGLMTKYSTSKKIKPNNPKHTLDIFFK
Summary of the method: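 Activity was followed as the change in fluorescence between reads at 0 and 10 min after starting the reaction with 50 nM substrate. Beforehand, 10 nM polymerase had been preincubated with compound for 15 min at room temperature.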
Potency means the concentration at half of the fitted maximal effect.

Row | SMILES | Potency | activity, negative = inhibition
1 | CN(C)c1ccc(/C=C/c2sc3ccccc3[n+]2CCCCBr)cc1 | inactive | 
2 | COC(=O)N1CCC2(CCCN(c3ccncc3)C2)CC1 | inactive | 
3 | COc1ccccc1CNc1ncncc1-c1cccc(NS(C)(=O)=O)c1 | inactive | 
4 | O=[N+]([O-])c1cc(-c2nc(-c3ccccc3)no2)ccc1NCc1ccco1 | inactive | 
5 | C=CCOC(=O)C(=C)C | inactive | 
6 | O=[N+]([O-])c1cccc(/C([O-])=C(/C(=S)Nc2ccccc2F)[n+]2ccccc2)c1 | inactive | 
7 | COCCn1c(SCC(=O)N2CCCCCC2)nc2c(c1=O)SCC2 | inactive | 
8 | O=C(Nc1nc(-c2ccco2)c(-c2ccco2)s1)c1ccco1 | 79.4 µM (active) | 
9 | C=C1/C(=C\C=C2\CCCC3(C)C2CCC3C(C)/C=C/C(O)C2CC2)CC(O)CC1O (stereo not given) | inactive | 
10 | COc1cccc(Cn2c(=O)cnc3cncnc32)c1 | inactive | 
11 | CN(Cc1ccco1)c1ncncc1-c1ccoc1 | inactive | 
12 | Cc1c(C)n(Cc2ccc(Cl)cc2)c2ccc(C(=O)N3CCN(c4ccccc4F)CC3)cc12 | inactive | 
13 | COc1ccccc1-n1c(=S)[nH]c2c(sc(=S)n2-c2ccc(C)cc2C)c1=O | inactive | 
14 | CC(C)c1ccc(Cn2c(COc3ccccc3)nc3ccccc32)cc1 | inactive | 
15 | Oc1cc(O)c2c(c1)OC(c1ccc(O)c(O)c1)C(O)C2 (stereo not given) | 3.16 µM (active) | 
16 | CCc1ccc2oc(-c3ccc(C)c(NC(=O)/C=C/c4ccco4)c3)nc2c1 | inactive | 
17 | COc1cc2nc(N3CCCN(C)CC3)nc(NC(C)C)c2cc1OC | inactive | 
18 | O=c1cc(-c2ccc(O)cc2)oc2c(-c3cc(-c4cc(=O)c5c(O)cc(O)cc5o4)ccc3O)c(O)ccc12 | 26.7 µM (active) | 
19 | CC1(C)OC2CC3C4CCC5=CC(=O)CCC5(C)C4(F)C(O)CC3(C)[C@]2(C(=O)CCl)O1 (stereo not given in full) | inactive | 
20 | Cc1nc2cnc(N3CCN(C)CC3)nc2n(C[C@H]2CCCO2)c1=O | inactive | 
21 | CC[C@H](C)[C@H](NC(=O)[C@@H](N)CCC(=O)O)C(=O)N[C@@H](CC(C)C)C(=O)N[C@@H](CC(=O)O)C(=O)N[C@H](C(=O)N1CCC[C@H]1C(=O)N[C@@H](CO)C(=O)N[C@H](C(=O)O)[C@@H](C)O)C(C)C | inactive | 
22 | O=C1/C(=C\c2ccc([N+](=O)[O-])cc2)CS(=O)(=O)C/C1=C/c1ccc([N+](=O)[O-])cc1 | 79.4 µM (active) | 
23 | O=C(CSc1nc(O)c(Cc2ccccc2)c(=O)[nH]1)Nc1nc2c(s1)CCCC2 | inactive | 
24 | CC1C(O)CC2C(C(=O)O)=CO[C@@H](O[C@H]3OC(CO)C(O)C(O)C3O)C21 (stereo not given in full) | inactive | 
25 | CCOC(=O)C1C/C(=C\C(C)=O)c2cccc(C(F)(F)F)c2O1 (stereo not given) | inactive | 

Row | SMILES | Potency | activity, negative = inhibition
26 | CCN1CCN(c2ccc(/C=C/c3ccnc4ccccc34)cc2)CC1 | inactive | 
27 | OCCN1CCN(CC/C=C2\c3ccccc3Sc3ccc(C(F)(F)F)cc32)CC1 |  | -8.78% [at 12 µM]
28 | COc1ccc(-c2c(C)c3ccc(O)c(CN4CCN(C)CC4)c3oc2=O)cc1OC | inactive | 
29 | COc1cc(OC)c2c(c1Cl)OC1(C2=O)C(O)=CC(=O)CC1C (stereo not given) | inactive | 
30 | COc1ccc(/C=C/c2ccccn2)cc1OC | inactive | 
31 | CN(C)c1ccc(/C=c2\[nH]c(=O)/c(=C/c3ccc(N(C)C)cc3)[nH]c2=O)cc1 | inactive | 
32 | Cc1cc(/C=N/Nc2ccc([N+](=O)[O-])cn2)c(C)n1-c1cccc(C(=O)O)c1 | 70.8 µM (active) | 
33 | CC1(C)CC(=O)c2cc(C(=O)NCc3ccccc3)c(=O)[nH]c2C1 | inactive | 
34 | Fc1ccc(Cl)cc1-c1nc(Nc2ccncc2)c2nccnc2n1 | inactive | 
35 | CCOc1cccc2c1N[C@@H](c1ccc(C(=O)O)cc1)[C@H]1CC=C[C@@H]21 | 3.98 µM (active) | 
36 | CC(=O)OCC(=O)C1CCC2C3CCC4=CC(=O)CC[C@@]4(C)C3CC[C@]12C (stereo not given in full) | inactive | 
37 | CC1(C)OC2CO[C@]3(COS(N)(=O)=O)OC(C)(C)OC3C2O1 (stereo not given in full) | inactive | 
38 | Cc1cc(C)c2nc(-c3ccco3)cc(C(=O)O)c2c1 | 22.4 µM (active) | 
39 | CC(C)=CCC/C(C)=C/CC/C(C)=C/CC/C(C)=C/CO | inactive | 
40 | Cc1noc(C)c1S(=O)(=O)Nc1ccc(C(=O)O)cc1 | inactive | 
41 | CN(C)c1ccc(/C=C/c2c3ccccc3nc3ccccc23)cc1 | inactive | 
42 | CCCCOc1ccc(C(=O)NO)cc1 | inactive | 
43 | CC(C)NC(=O)/C(C#N)=C\c1ccc(N(C)C)c(Br)c1 | inactive | 
44 | CN(Cc1ccccc1)c1ccc(/C=C/c2ccnc3ccccc23)cc1 | inactive | 
45 | Cc1nn2c3cc(N4CCOCC4)ccc3nc2c2ccccc12 | inactive | 
46 | Cn1cc(-c2nc3cnc(N4CCNCC4)nc3n(CCc3ccccc3)c2=O)c2ccccc21 | inactive | 
47 | OCCNc1ncnc2oc(-c3ccco3)c(-c3ccco3)c12 | 11.2 µM (active) | 
48 | O=P(O)(O)C(O)c1ccc2ccccc2c1 (stereo not given) |  | 8.31% [at 19.4 µM]
49 | CCOc1n[nH]c(-c2ccccc2)n1 | inactive | 
50 | Nc1ncnc2c1c(I)cn2[C@@H]1C[C@H](N)[C@@H](O)[C@H]1O | inactive | 

Row | SMILES | Potency | activity, negative = inhibition
51 | CN1C(=O)/C(=C/c2ccco2)SC1=Nc1cccc(C(=O)O)c1 | 20 µM (active) | 
52 | O=C(Nc1ccc2nc(SCCOc3ccccc3)sc2c1)c1ccco1 | inactive | 
53 | CN(C)c1ccc(/C=C/C=C/c2ccnc3ccccc23)cc1 | inactive | 
54 | O=C(c1ccc(CS(=O)(=O)c2ccccc2)o1)N1CCN(c2ccccc2)CC1 | 79.4 µM (active) | 
55 | Nc1ncnc2nnsc12 | inactive | 
56 | Oc1ccc2c(c1)OCC1c3cc4c(cc3OC21)OCO4 (stereo not given) | inactive | 
57 | CS(=O)c1ccc(/C=C2\C=Cc3ccccc32)cc1 (stereo not given) | inactive | 
58 | COc1c(O)c2c(=O)cc(OC)c3c4c(OC)cc(=O)c5c(O)c(OC)c6c(c(c1C[C@@](C)(O)[C@H]6C(C)=O)c23)c54 |  | -7.61% [at 60.1 µM]
59 | CC1CCN(C(=O)COC(=O)CCC(=O)c2cccs2)CC1 | inactive | 
60 | COc1cc(C(=O)N2CCOCC2)cc(OC)c1OC |  | -0.831% [at 19.4 µM] and 0.0712% [at 19.4 µM]
61 | O=C(COC(=O)CCC(=O)c1cccs1)NCc1ccco1 | 31.6 µM (active) | 
62 | OCCC(O)CO (stereo not given) | inactive | 
63 | C=CC(=O)c1ccc2ccccc2c1 |  | 7.32% [at 19.4 µM]
64 | O=C(c1ccncc1)N1CCC2(CCN(Cc3cc(C(F)(F)F)cc(C(F)(F)F)c3)CC2)CC1 |  | -13% [at 60.1 µM]
65 | CN(CCOc1ccccc1)C(=O)c1cc(-c2ccco2)nc2ccccc12 | 79.4 µM (active) | 
66 | CC(C)(C)C1CCC(NC(=O)c2cnn3c2NC(=C2CC2)C=C3C(F)F)CC1 (stereo not given) | inactive | 
67 | COc1ccccc1-n1c(-c2cc(-c3ccco3)[nH]n2)n[nH]c1=S | 17.8 µM (active) | 
68 | C[C@@H]1O[C@@H](OC[C@H]2O[C@@H](Oc3c(-c4cccc(O)c4O)oc4cc(O)cc(O)c4c3=O)[C@H](O)[C@@H](O)[C@@H]2O)[C@H](O)[C@H](O)[C@H]1O | 7.08 µM (active) | 
69 | O=C(C[n+]1ccncc1)c1ccc2c(c1)CCCC2 | inactive | 
70 | C[C@@H]1O[C@@H](OC[C@H]2O[C@@H](Oc3cc(O)c4c(c3)O[C@H](c3ccc(O)c(O)c3)CC4=O)[C@H](O)[C@@H](O)[C@@H]2O)[C@H](O)[C@H](O)[C@H]1O | inactive | 
71 | O=C(c1cnccn1)N1CCC2(CCCN(Cc3ccccc3)C2)CC1 | inactive | 
72 | CS(=O)(=O)c1ccc2c(c1)SC1=NC(=O)/C(=C/c3ccco3)C(=N)N12 | 35.5 µM (active) | 
73 | CN1CCCC1CCO[C@@](C)(c1ccccc1)c1ccc(Cl)cc1 (stereo not given in full) | inactive | 
74 | CCOC(=O)CSC1=Nc2ccccc2C2=NC(CCC(=O)NCc3ccc(F)cc3)C(=O)N12 (stereo not given) | inactive | 
75 | COc1cc(NC(=O)c2cc3ccc4cccnc4c3[nH]2)cc(OC)c1OC | inactive | 

Row | SMILES | Potency | activity, negative = inhibition
76 | Cc1ccc(C(=O)O)cc1-c1ccc(/C=C2\SC(=O)N(CC(=O)Nc3ccc4c(c3)OCO4)C2=O)o1 | 28.2 µM (active) | 
77 | CN(C)[C@@H]1C(=O)C(C(N)=O)=C(O)[C@@]2(O)C(=O)C3=C(O)c4c(O)ccc(Cl)c4[C@@H](O)[C@H]3C[C@@H]12 | 89.1 µM (active) | 
78 | CC(C)(C)OC(=O)N(Cc1ccco1)S(=O)(=O)c1ccccc1Br | inactive | 
79 | FC(F)(F)c1ccccc1-c1nc(-n2ccnc2)c2ccccc2n1 |  | 0.364% [at 60.1 µM]
80 | Cc1cc[n+](C2CCCCC2)cc1 | inactive | 
81 | O=C(c1cccc(F)c1)N1CCC2(CCCN(Cc3ccncc3)C2)CC1 |  | -4.21% [at 60.1 µM]
82 | COc1ccccc1CNc1ncncc1-c1cccnc1 | inactive | 
83 | Cc1ccc(-c2nnc(SCC(=O)NCc3ccccc3)nc2-c2ccc(C)cc2)cc1 | inactive | 
84 | N#Cc1ccccc1-c1ccc2ncnc(NCc3cccnc3)c2c1 | inactive | 
85 | COc1cc2nc(C#Cc3nc4cc(OC)c(OC)cc4[nH]3)[nH]c2cc1OC | inactive | 
86 | OCC(O)C(O)C(O)C(O)C=Nc1ccc(/C=C/c2ccnc3ccccc23)cc1 (stereo not given) | inactive | 
87 | CC(=O)/C(C)=N\O |  | -8.23% [at 19.4 µM]
88 | COc1ccc2[nH]c(C(=O)N/N=C/c3cc(OC)c(OC)c(OC)c3)cc2c1 | 50.1 µM (active) | 
89 | CNc1ncnc2ccc(-c3cccc(NS(C)(=O)=O)c3)cc12 | inactive | 
90 | CC(C)C1=CC2=CC[C@@H]3[C@](C)(CO)CCC[C@]3(C)C2CC1 (stereo not given in full) | inactive | 
91 | COc1ccc(OCc2n[nH]c(=S)n2N)cc1 | inactive | 
92 | CC(C)C(N)C(=O)OCCOCn1cnc2c(=O)[nH]c(N)nc21 (stereo not given) | inactive | 
93 | COc1cc2nc(Cl)nc(NC3CC3)c2cc1OC | inactive | 
94 | COC1[C@H](OC(N)=O)C(O)[C@H](Oc2ccc3c(O)c(NC(=O)c4ccc(O)c(CC=C(C)C)c4)c(=O)oc3c2C)OC1(C)C (stereo not given in full) | inactive | 
95 | O=C(COC(=O)c1cc(S(=O)(=O)N2CCOCC2)ccc1Cl)NCCc1ccccc1 | inactive | 
96 | Cc1cnc(CNc2cc(-c3c(C)noc3C)ncn2)cn1 | inactive | 
97 | COc1cccc2c1C(=O)c1c(O)c3c(c(O)c1C2=O)CC(O)(C(C)=NNC(=O)c1ccc(Cl)c(Cl)c1)CC3OC1CC(N)C(O)C(C)O1 (stereo not given) | 17.8 µM (active) | 
98 | COCCNc1ncnc2ccc(-c3cccnc3)cc12 |  | 6.7% [at 60.1 µM]
99 | NC(=O)C[n+]1cccc(C(N)=O)c1 | inactive | 
100 | C=C1C([C@@]2(C)C(OC(C)=O)CC(=O)O[C@@](C)(COC(C)=O)C2CC(=O)OC)C(OC=O)C(OC(=O)C(O)C(C)CC)[C@]2(C)C(c3ccoc3)CC(=O)C12O (stereo not given in full) | inactive | 
